Among the data in PubChem BioAssay are composite z-score and composite Z-score values, retold here.

Activity calls are given as the source filed them.

One test concerns the target Albumin (Bos taurus) (UniProt P02769). As to the kind of experiment: compounds binding labelled BSA control protein – biochemical, small-molecule microarray, Alexa647 label, 635/667 nm fluorescence, artefact control for SMM control protein annotation, profiling panel (AID 1118).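 Further: score merges 667 nm emission intensity and signal-to-noise per printed compound spot.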 Particulars: BSA-A647 binding, fluorescence 635 nm, higher = more signal.
A short description of test [1]: probe aXIP binding to arrayed compounds – biochemical, NeuroSMM set, 635/667 nm fluorescence, primary screen (AID 1119).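 Further: probe is the protein aXip251-270 applied at 1 µg/mL to compound-printed slides; binding of probe to printed compounds measured as 667 nm fluorescence plus signal to noise.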 To be noted: small-molecule microarray, higher = more signal, called active from +8 up or from −8 down.
A short description of test [2]: probe aNOTCH3 binding on compound microarray – biochemical, small-molecule microarray, 635/667 nm fluorescence, primary screen (AID 1120).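 Further: probe is a biotin-tagged antibody raised against NOTCH3 rather than NOTCH3 protein; score merges spot fluorescence near 667 nm with spot signal to noise.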 Particulars: higher = more signal.
The nature of test [3]: probe aNOTCH2 binding on compound microarray – biochemical, small-molecule microarray, 635/667 nm fluorescence, primary screen (AID 1121).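 Further: score merges feature fluorescence read at 667 nm with its signal to noise.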 Particulars: higher = more signal.
The target in test [4] is Carbonic anhydrase 2 (Homo sapiens) (UniProt P00918). As to the kind of experiment: compounds binding carbonic anhydrase 2 – biochemical, small-molecule microarray, Alexa647-labelled CAII, profiling panel (AID 1122). To be noted: CAII-A647 binding fluorescence, higher = more signal.
Test [5] is described as follows: COS7 lysate on small-molecule microarray, probe aHis, 635 nm (AID 1123).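 Further: z-score combines 667nm fluorescence intensity with signal-to-noise per printed compound spot.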 To be noted: COS7 cell lysate, fluorescence, higher = more signal.
Test [6] can be described thus: probe aLAP1 signal on lysate-treated microarray – cell lysate, small-molecule microarray, COS7 lysate, primary screen (AID 1124).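 Further: lysate comes from COS7 cells expressing LAP1 and is applied at 0.3 µg/mL; score merges spot fluorescence near 667 nm with signal-to-noise over triplicate slides.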 Particulars: probe aLAP1, fluorescence, higher = more signal.
Another test has as its system Sam68 (KHDRBS1). As to the kind of experiment: compounds binding KHDRBS1 protein – biochemical, small-molecule microarray, 635 nm fluorescence, primary screen (AID 1125).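 Further: score merges 667 nm channel intensity with signal to noise over triplicate slides.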 Particulars: higher = more signal.
The subject of test [7] is Chordin-like protein 2 (CHRDL2). Put plainly: compounds binding chordin-like 2 – biochemical, small-molecule microarray, 635 nm fluorescence, primary screen (AID 1126).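 Further: printed compound slides probed with Chrdl2 protein at 4 µg/mL for 1 h at 4 C; score merges 667 nm emission intensity with signal to noise over three replicate slides.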 Particulars: fluorescence 635 nm, higher = more signal.
The target in test [8] is Concanavalin-A (Canavalia ensiformis) (UniProt P02866). As to the kind of experiment: compounds binding concanavalin A lectin – biochemical, small-molecule microarray, Alexa647 label, 635 nm, artefact control for SMM control protein annotation, primary screen (AID 1127).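 Further: z combines 667 nm emission intensity with signal-to-noise across three replicate slides.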 To be noted: ConA-A647 binding fluorescence, higher = more signal.
Chain of Concanavalin-A (Canavalia ensiformis) (P02866 whole entry, looked up): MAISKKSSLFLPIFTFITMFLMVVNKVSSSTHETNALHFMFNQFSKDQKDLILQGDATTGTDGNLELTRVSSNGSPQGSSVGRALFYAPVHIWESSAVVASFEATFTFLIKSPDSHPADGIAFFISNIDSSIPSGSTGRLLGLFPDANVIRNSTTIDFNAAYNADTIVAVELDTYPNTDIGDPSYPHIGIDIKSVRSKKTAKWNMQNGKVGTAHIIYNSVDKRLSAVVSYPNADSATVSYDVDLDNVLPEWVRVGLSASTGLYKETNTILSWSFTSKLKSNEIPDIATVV

Chain of Albumin (Bos taurus) (P02769 whole entry, looked up): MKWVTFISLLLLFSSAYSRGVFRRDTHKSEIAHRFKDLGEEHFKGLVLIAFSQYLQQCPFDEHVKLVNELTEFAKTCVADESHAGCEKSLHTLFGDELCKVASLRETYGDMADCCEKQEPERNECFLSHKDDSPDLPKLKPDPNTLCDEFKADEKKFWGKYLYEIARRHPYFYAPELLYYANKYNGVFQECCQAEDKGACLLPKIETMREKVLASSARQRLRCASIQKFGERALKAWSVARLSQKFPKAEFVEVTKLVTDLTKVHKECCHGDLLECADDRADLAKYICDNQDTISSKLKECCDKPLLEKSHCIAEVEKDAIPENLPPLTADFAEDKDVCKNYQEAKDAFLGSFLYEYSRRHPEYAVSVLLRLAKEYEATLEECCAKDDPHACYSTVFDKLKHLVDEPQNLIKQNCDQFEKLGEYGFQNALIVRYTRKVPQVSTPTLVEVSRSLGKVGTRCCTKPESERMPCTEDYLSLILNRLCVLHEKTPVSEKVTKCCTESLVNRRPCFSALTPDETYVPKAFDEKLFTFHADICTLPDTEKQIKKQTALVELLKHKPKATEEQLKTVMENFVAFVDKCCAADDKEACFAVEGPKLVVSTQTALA

As to `COCCCNC(=O)[C@]1(Cc2ccccc2)N=C(c2ccc(OCCCO)cc2)O[C@@H]1c1ccccc1`, the composite z-score with Albumin (Bos taurus) came to 0.998; in test [2], 0.108; in test [3], 0.0745; in [4], 0.726; in test [5], 3.09; in [6], 0.401. Moreover, the composite z-score is 1.31 with Sam68 (KHDRBS1), -0.547 in [7] and 1.02 in [8]. Further, the composite Z-score in [1] was 0.12 (inactive).
In the case of `O=C1C[C@@H](O)[C@@H](O)[C@@H]2[C@@H]3C(=O)N(c4cccc(Oc5ccccc5)c4)C(=O)[C@@H]3CC[C@@H]12`, the composite z-score is 0.164 with Albumin (Bos taurus); 0.0496 in [2]; 0.0364 in test [3]; 0.285 in [4]; 0.625 in [5]; 0.318 in [6]. The composite z-score in the test with Sam68 (KHDRBS1) was 1.03; in [7] it was 0.364; in test [8] it was 0.899. In addition, the composite Z-score in test [1] was -0.397 (inactive).
As for `CC(=O)O[C@H]1C2=C(C(=O)[C@@H]3O[C@@H]31)[C@H]1C(C)O[C@@H]2[C@@]23C(=O)[C@@H]4O[C@@H]4[C@@H](O)C2=CO[C@H](C)[C@@H]13` (stereo not given in full), the composite z-score is 0.922 with Albumin (Bos taurus); 0.0026 in [2]; -0.0937 in test [3]; -0.0716 in [4]; -0.519 in test [5]; -0.283 in [6]. Moreover, the composite z-score with Sam68 (KHDRBS1) is -0.113; in test [7] it was 0.249; in test [8], -0.629. Further, in test [1], the composite Z-score was 0.112 (inactive).
For `O=C1C[C@@H](O)[C@@H](O)[C@@H]2[C@@H]3C(=O)N(Cc4ccc5c(c4)OCO5)C(=O)[C@@H]3CC[C@@H]12`, the composite z-score was 0.295 with Albumin (Bos taurus); -0.0146 in [2]; -0.0938 in test [3]; 0.229 in test [4]; 0.0971 in test [5]; -0.0553 in test [6]. Also, the figures for the composite z-score (in the test on Sam68 (KHDRBS1); in test [7]; in test [8]) were 0.507, 0.558 and 0.492, respectively. In addition, the composite Z-score in [1] was 0.856 (inactive).
As for `CCOC(=O)[C@H](CC(C)C)NC(=O)CCC1CC(OC(=O)NCc2cccc3ccccc23)CC2(CCCC(COC(=O)NCCc3ccccc3OC)O2)O1` (stereo not given in full), the composite z-score is 0.752 with Albumin (Bos taurus); -0.155 in test [2]; -0.0708 in test [3]; 0.211 in [4]; 0.398 in test [5]; 0.251 in [6]. The composite z-score came out at 1.3 in the test on Sam68 (KHDRBS1), 0.566 in test [7] and 1.11 in test [8]. The composite Z-score in test [1] was 0.0898 (inactive).
As to `Cc1cc2c(nc1C)CCCN2CC(C)ON=C1[C@H]2CCn3c(=O)n(-c4ccccc4)c(=O)n3[C@H]2[C@H](O)[C@@H]2O[C@H]12` (stereo not given in full), the composite z-score in the test with Albumin (Bos taurus) was 0.243; in test [2] it was 0.173; in [3], -0.0535; in [4] it was 0.171; in test [5], 0.198; in test [6] it was 0.136. Moreover, the values for the composite z-score (with Sam68 (KHDRBS1); in test [7]; in test [8]) were 1.24, 0.647 and 0.367, respectively. Moreover, the composite Z-score in [1] was 0.506 (inactive).
In the case of `CCN1C(=O)[C@H]2[C@H]3[C@H](O)[C@H](O)CC(=NOC[C@@H](C)[C@H](OCc4ccccc4)C(C)C)[C@@H]3CC[C@H]2C1=O`, the composite z-score was 0.665 with Albumin (Bos taurus); -0.152 in test [2]; -0.131 in test [3]; -0.0205 in [4]; 0.276 in [5]; -0.504 in [6]. Moreover, the composite z-score in the test with Sam68 (KHDRBS1) was 0.614; in test [7], -0.13; in [8] it was -0.223. Further, the composite Z-score in test [1] was 0.0576 (inactive).
`COc1ccc([Si](C)(C)[C@H]2[C@H](CCO)O[C@@]3(C(=O)N(Cc4cccc(NC(=O)[C@H](C)O)c4)c4ccccc43)[C@@H]2C)cc1`: the composite z-score is 0.564 in the test with Albumin (Bos taurus); 0.0306 in test [2]; -0.13 in [3]; 0.395 in test [4]; 1.55 in [5]; 0.335 in test [6]. Also, the composite z-score in the test with Sam68 (KHDRBS1) amounted to 1.27; in test [7], 0.189; in test [8], 1.11. In addition, the composite Z-score in test [1] was 1.49 (inactive).
Turning to `COC(=O)CC=C[C@@H](C)[C@@H](C=NO[C@H](C)c1cn([C@@H]2COC[C@H]2O)nn1)OC`, the composite z-score with Albumin (Bos taurus) was 0.162; in test [2] it was -0.0377; in test [3], -0.122; in test [4] it was -0.111; in test [5], 0.214; in test [6], -0.115. Further, the composite z-score in the test with Sam68 (KHDRBS1) came out at 0.747; in test [7] it was 0.666; in [8], 0.266. In test [1], the composite Z-score was -0.311 (inactive).
On to `Cc1ccc(C2CC=C(C(=O)O)CN2S(=O)(=O)c2ccc(C)cc2)cc1` (stereo not given), for which the composite z-score was 0.921 with Albumin (Bos taurus); 0.0203 in test [2]; -0.0567 in test [3]; 0.78 in test [4]; 0.93 in test [5]; 0.953 in [6]. Besides, the composite z-score with Sam68 (KHDRBS1) was 1.32; in test [7] it was 0.193; in test [8] it was 1.12. In test [1], the composite Z-score is -0.326 (inactive).
As for `CCOC(=O)[C@H](Cc1ccccc1)NC(=O)CCC1CC(OC(=O)NCc2ccc3c(c2)OCO3)CC2(CCCC(COC(=O)NCC3CCCCC3)O2)O1` (stereo not given in full), the composite z-score was 0.276 in the test with Albumin (Bos taurus); 0.0525 in test [2]; -0.0891 in test [3]; 0.579 in [4]; 0.575 in test [5]; -0.243 in [6]. For the same compound, the composite z-score in the test on Sam68 (KHDRBS1) came to 1.3; in [7], 0.799; in test [8] it was 1.06. The composite Z-score in test [1] was 0.236 (inactive).
